Test results taken from PubChem BioAssay AID624287 (National Center for Advancing Translational Sciences (NCATS), 2012).
Out of some 340,000 compounds screened, about 420 (0.12%) were called active. About 10% were inconclusive and are not listed. The call rests on the fitted dose curve; in most records, active means well fitted activation curve with a large enough effect; inconclusive means small, poorly fitted or top-dose-only effect, or another doubt; inactive means no such curve, though single readings can be large or run the other way; cell line not stated here. What follows is part of a selection rich in actives, with near analogues and random picks from the rest.

Test: qHTS for Agonist of gsp, the Etiologic Mutation Responsible for Fibrous Dysplasia/McCune-Albright Syndrome: qHTS;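 further: phosphodiesterase inhibitor Ro 20-1724 added with compounds to block cAMP breakdown; nearly all actives have a fitted effect of over 60% in size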
Conditions: gsp mutant cells, cAMP HTRF, 30 min; series mostly up to 76.9 µM; activation (cAMP increase): at the top concentration
Text: McCune-Albright syndrome (MAS) is a rare disease caused by somatic mutations in Gsgsp), a widely expressed protein central in signal transduction from G-coupled protein receptors (GPCRs). The disease symptoms are diverse, owing to the fact that the patients are mosaics with varying degrees of tissue involvement. Greater than 90% of the mutations in Gs in MAS occur at the R201 position and are equally divided between R201H and R201C. The R201 residue is central in the intrinsic GTPase activity of Gs and the H and C mutations lead to loss of, or impairment of, the GTPase activity. The intrinsic GTPase activity is necessary to terminate the interaction between Gs and adenylate cyclase, and to terminate the cAMP-mediated signaling of the given GPCR pathway. Thus, these activating mutations lead to ligand-independent activation of GPCR pathways. The tissue phenotype is determined by the role of Gs in the function of a given cell, and excess Gs/cAMP signaling in that cell. For example, pituitary somatotrophs overproduce growth hormone in a growth hormone releasing hormone-independent fashion, and gigantism/acromegaly ensues. Skeletal stem cells in the bone marrow behave as if they are under constant parathyroid hormone stimulation and fail to differentiate into osteoblasts and osteocytes, and proliferate as immature osteogenic cells and lead to the marrow fibrosis of fibrous dysplasia of bone. The goal of this project is to identify molecules with stimulatory activity at gsp mutations that will not only allow for in-depth study of the underlying molecular and cellular pathophysiology, but also serve as compounds from which drugs to treat FD/MAS can be developed NIH Chemical Genomics Center [NCGC] NIH Molecular Libraries Probe Centers Network [MLPCN] MLPCN Grant: IRP-FT-DE-2011-01 Assay Submitter (PI): Michael Collins, NIDCR
1.#Seed 2000 cells/well in 6 ul DMEM 10% FBS, 1% Pen/Strep, 0.5 mg/ml G418 2.#Incubate 16-24 hr at 37C, 5% CO2, 95% humidity 3.#Aspirate leaving 1 ul residual volume 4.#Dispense 5 ul/well DPBS + 1 mM CaCl2, 0.5 mM MgCl2, 0.05% BSA, 0.005% Tween 20 5.#Aspirate leaving 2 ul residual volume 6.#Dispense 23 nl/well compounds in DMSO 7.#Dispense 1 ul/well 300 uM Ro-20174 in DMEM 10% FBS 8.#Incubate 30 min at 37C, 5% CO2, 95% humidity 9.#Dispense 1.5 ul/well HTRF reagent: cAMP-d2 in lysis buffer 10.#Dispense 1.5 ul/well HTRF reagent: anti-cAMP antibody-K in lysis buffer 11.#Incubate 30 min at room temperature 12.#Detect HTRF signal using EnVision plate reader

Activation (cAMP increase), inactive:
CC(Sc1ccc(S(=O)(=O)N2CCN(C)CC2)cn1)C(=O)NC1CCCC(C)C1C (stereo not drawn) -21.5%, CC1=C(C(=O)N2CCOCC2)CC(CC(=O)NCCN2CCOCC2)C(=O)N1CCC1=CCCCC1 (stereo not drawn) -40.6%, O=C(OCC(=O)N1CCCCCC1)c1cccc(Cl)c1Cl 7.89%, O=C(COC(=O)c1cncc(Br)c1)Nc1ccc(S(=O)(=O)N2CCOCC2)cc1 -52.8%, CC1CC(NC(=S)N(C)C)CC(C)(C)C1 (stereo not drawn) -1.96%, Cn1c(CCN2CCN(c3ccccn3)CC2)nc2cc(NS(=O)(=O)c3ccc(F)cc3)ccc21 -10.2%, Cc1ccc(NC(=O)COC(=O)CN2CCSC2=O)cc1F -20.3%, Cc1cnc(NC(=O)Cn2cnc3c2c(=O)n(C)c(=O)n3C)s1 0.329% [at 15.4 µM], CCCCCCN1C[C@H](O)[C@@H](n2cc(C3CC3)nn2)C[C@@H]1c1ccc(Cl)cc1 -33.6%, COC(=O)c1ccccc1N=NNc1ccc([N+](=O)[O-])cc1 -6.79%, NC(CSC(c1ccccc1)(c1ccccc1)c1ccc(-c2ccccc2)cc1)C(=O)O (stereo not drawn) -9.82%, OCCC1CN(Cc2ccc3nsnc3c2)CCN1C1CCCCC1 (stereo not drawn) 19.4%, CN(C)C(CNC(=O)c1cc(Br)c(Br)s1)c1ccco1 (stereo not drawn) -58.5%, CSc1ncnc2c1ncn2CCCNCC(C)c1ccccc1 (stereo not drawn) -17.8%, CC1C(=O)N(Cc2cn(CC3CCCCC3)nn2)CCS(=O)(=O)N1Cc1ccc(-c2cccc(N(C)C)c2)cc1 (stereo not drawn) -37.2%, CCN(CC)C(=O)C1=C(C)N(Cc2ccc(OC)cc2)C(=O)C(CC(=O)NCCCCc2ccccc2)C1 (stereo not drawn) -64.5%, O=C(O)C1=C(C(=O)O)C2CCC1C2 13.7%, Cc1ccc(S(=O)(=O)N(CCc2ccccc2)c2ccc3c(c2)C2CC3CCN2C(=O)OCc2ccccc2)cc1 (stereo not drawn) -3.98%, O=C(NCc1ccccc1)C1CNCC(C(=O)NCc2ccccc2)C1 (stereo not drawn) 4.24%, Cc1ccc(Cc2c(-c3ccc(C)cc3)nc3c4ccccc4ccn23)cc1 -39.7%, CCCc1c(C)nc2scc(-c3ccc(Cl)cc3)n2c1=O 4.2%, O=C1OCCC1=COCCCCOC=C1CCOC1=O -17.1%, CCc1ccc(S(=O)(=O)N/N=C\c2ccc([N+](=O)[O-])o2)cc1 -10.5%, O=S(=O)(c1cccc(C(F)(F)F)c1)N1c2ccccc2-n2cccc2C1c1cccnc1 (stereo not drawn) -23.7%, CCN(Cc1ccncc1)C(=S)Nc1ccccc1C 3.88%, Cc1ccc(-c2ccc(CN3C(C(C)C)C(=O)N(Cc4cn(CCC5OCCO5)nn4)CCS3(=O)=O)cc2)cc1 (stereo not drawn) -37.6%, CCCCN(C(C)=O)c1ccc2c(c1)C1CC2CCN1Cc1ccccc1 (stereo not drawn) 12.9%, CN(c1ccccc1)S(=O)(=O)c1ccc(C(=O)NCc2cccnc2)cc1 -7.68%
